# Rows were chosen to be rich in hits. Some 2.4% of all compounds tested hit in one or more screens of this group.
# CHRM1 agonist: human M1 muscarinic receptor agonism; P11229; CHO-K1 hM1, Fluo-8 calcium fluorescence, agonist mode; 0% DMSO, 100% acetylcholine EC100; activation, % at 3 µM; 0.33% of 360,000 active;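 active = activation above the run's mean compound activation plus 3 SD, cut at about 16% in these data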;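 also: peak over basal fluorescence ratio within a 140 s kinetic read after compound addition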
# Target sequence (P11229 whole entry, looked up): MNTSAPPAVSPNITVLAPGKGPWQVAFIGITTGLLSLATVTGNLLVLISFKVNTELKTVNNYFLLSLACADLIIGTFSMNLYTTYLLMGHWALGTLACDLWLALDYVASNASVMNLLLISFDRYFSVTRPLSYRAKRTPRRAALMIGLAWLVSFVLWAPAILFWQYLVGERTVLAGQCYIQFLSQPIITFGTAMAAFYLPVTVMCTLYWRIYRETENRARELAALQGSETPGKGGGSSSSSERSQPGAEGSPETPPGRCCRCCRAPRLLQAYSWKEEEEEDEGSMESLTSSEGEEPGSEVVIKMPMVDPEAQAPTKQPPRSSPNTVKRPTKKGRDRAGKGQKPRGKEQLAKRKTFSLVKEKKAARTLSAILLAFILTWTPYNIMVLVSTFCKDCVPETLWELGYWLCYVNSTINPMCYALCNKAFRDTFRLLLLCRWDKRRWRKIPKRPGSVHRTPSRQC
# M1 antag: human CHRM1 antagonism | inhibition, % at 3 µM | AID 588852 | 1.3% of 360,000 active | CHO-K1 hM1, Fluo-8 calcium fluorescence, ACh EC80 antagonist | P11229;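 active = percent inhibition above its own plate's cutoff, namely the mean of that plate's compound wells plus 3 SD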;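 also: peak over basal fluorescence ratio during 140 s after agonist addition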
# M1 PAM parental: M1 PAM counterscreen hit in parental CHO-K1 cells; AID 602247; ATP EC20, Fluo-8 calcium fluorescence; 0% at ATP EC20, 100% at ATP max; activation, % at 3 µM; 0.02% of 360,000 active;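 active = activation above the run cutoff, the mean activation of all test compounds plus 3 SD, cut at about 40% in these data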;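 also: peak over basal fluorescence ratio in a 140 s read after ATP addition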
# M1 PAM: human CHRM1 positive allosteric modulation; activation, % at 3 µM; CHO-K1 hM1, Fluo-8 calcium fluorescence, ACh EC20; 0% = ACh EC20, 100% = maximal ACh; 0.088% of 360,000 active; AID 588819; P11229; in the data active = activation above about 19%, passing the limit was not always enough
# CHO-K1 Ca ag: M1 agonist counterscreen hit in parental CHO-K1 cells; Fluo-8 calcium fluorescence; scaled to maximal ATP response, vehicle zero; 0.48% of 360,000 active; AID 602248; activation, % at 3 µM; in the data active = activation above about 15%;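 also: untransfected CHO-K1 host cells lacking M1 receptor as counterscreen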
# CHO-K1 Ca antag: counter-screen for M1 antagonists: effect in parental CHO-K1 cells | inhibition, % at 3 µM | ATP-induced calcium, Fluo-8 fluorescence | 0.6% of 360,000 active;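 active = inhibition above a per-plate cutoff, the plate's mean sample inhibition plus 3 SD, cut at about 24% in these data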
# Numbers stand for hits; - = inactive; . = not tested or not shown.
SMILES,CHRM1 agonist,M1 antag,M1 PAM parental,M1 PAM,CHO-K1 Ca ag,CHO-K1 Ca antag
Cn1nnnc1SCC(=O)N1c2ccccc2Sc2ccc(Cl)cc21,-,29.7,-,-,-,-
Cn1nccc1C(=O)NC1CCCc2c1cnn2-c1ccc(C(C)(C)C)cc1 (stereo unspecified),-,34,-,-,-,33
O=C(COC(=O)COc1ccc(Br)cc1)Nc1cccnc1Cl,-,-,-,-,-,-
CC(C)N1CCN(c2ccncc2S(=O)(=O)N2CCCCC2)CC1,-,97.5,-,-,-,-
Cc1ccc(/C=N/NC(=O)c2ccc3ccccc3c2)s1,-,-,-,-,-,25
O=C(NNC(=S)NC(=O)c1cccc([N+](=O)[O-])c1)c1ccc(O)cc1,-,-,-,-,-,-
NC(=O)NC(c1ccccc1)c1ccccc1F (stereo unspecified),-,-,-,-,-,-
CN(C)C(CNC(=O)c1ccc(C2SCCS2)cc1)c1ccccc1 (stereo unspecified),-,37.6,-,-,-,-
CCOC(=O)C1=C[C@@H](C(C)(C)C)N(S(=O)(=O)c2ccc(C)cc2)[C@H]1c1ccc(C)cc1,-,-,-,-,-,-
Cn1c(SCC(=O)N2c3ccccc3Sc3ccc(Cl)cc32)nnc1-c1ccco1,-,-,-,-,-,-
NCCCC[C@H]1CNC(=O)C(=O)N1CC1CCCCC1,-,-,-,-,-,-
CCN(C(=O)c1ccc(C(C)(C)C)cc1)c1nnc(Cn2nnc3ccccc32)s1,-,36.9,-,-,-,31.3
C=CCOc1ccc(Oc2cc(C)nc(SC)n2)nn1,-,-,-,-,-,-
Cc1ccc(S(=O)(=O)n2nc(OC(=O)C3CCCCC3)cc2N)cc1,-,-,-,-,-,-
CC(OCCN1CCCC1)(c1ccc(F)cc1)c1ccc(F)cc1,-,92,-,-,-,-
CCOC(=O)Nc1ccc2c(c1)N(C(=O)CCN1CCN(C)CC1)c1ccccc1S2,-,-,-,-,-,-
Cn1cccc1/C=C1\CC(C(C)(C)C)C/C(=C\c2cccn2C)C1=O (stereo unspecified),-,-,-,-,-,24.5
O=C(CN1CCCCCC1)N1c2ccccc2Sc2ccccc21,-,99.3,-,-,16.2,-
CSc1ccccc1C(=O)N1CCc2ccc(NC(=O)c3ccccn3)cc2C1,-,-,-,-,-,25
Cc1[nH]c2ccccc2c1C(c1ccccn1)N1CCCC1 (stereo unspecified),-,-,-,-,-,-
COc1cccc(OC)c1C(=O)Nc1cccc(S(=O)(=O)Nc2ccccc2Cl)c1,-,-,-,-,-,-
O=C(CSc1nnc2c(Cl)cc(Cl)cn12)N1CCOCC1,-,-,-,-,-,-
Cc1cccc(NS(=O)(=O)c2cccc(C(=O)N3CCN(C/C=C/c4ccccc4)CC3)c2)c1,-,31.8,-,-,-,-
CCCN1C(=O)CC(=O)N=C1SCC(=O)Nc1ccccc1F,-,-,-,-,18,-
S=C(NCc1ccco1)NCc1ccco1,-,-,-,-,-,-
SMILES,CHRM1 agonist,M1 antag,M1 PAM parental,M1 PAM,CHO-K1 Ca ag,CHO-K1 Ca antag
COC(=O)c1cc(C)nc2c1C(=O)C(=O)C=C2N1CCOCC1,-,-,-,-,-,-
O=C(Nc1ccccc1)Nc1ccc(F)c([N+](=O)[O-])c1,-,-,-,-,15,-
Cc1ccc(S(=O)(=O)N2CCC(C(=O)OC3CCOC3=O)CC2)cc1C (stereo unspecified),-,-,-,-,-,-
Cc1[nH]c(=O)[nH]c(=O)c1N1CCOCC1,-,-,-,-,-,-
Cc1ccc(-c2nnc(NC(=O)c3ccco3)s2)cc1,-,-,-,-,-,-
CCOc1ccc(-c2n[nH]c(C)c2Oc2ccc(OC)cc2)c(O)c1,-,-,-,-,-,24.3
COc1ccc(CNC(=S)Nc2ccccc2-c2ccccc2)cc1,-,-,-,-,-,-
CCc1nc2ccc(C(=O)N(C)Cc3ccccc3)cn2c1N(C)CCCc1ccccc1,-,-,-,-,-,-
Cc1ccc2nc(N)nnc2c1,-,-,-,-,-,-
CN(c1ccccc1)S(=O)(=O)c1ccc(NC(=O)c2ccccc2)cc1,-,-,-,-,-,-
CCN1C(=O)/C(=C/c2ccc(OCc3ccc(C(=O)O)cc3)c(Cl)c2)NC1=S,-,-,-,-,16,29
CC(=O)NC1CCCc2c1cnn2-c1ccc(C(C)(C)C)cc1 (stereo unspecified),-,-,-,-,-,-
CCN(CC)c1ccc(CNc2nnnn2C)cc1,-,60,-,-,-,-
O=C(Cc1ccccc1)Nc1scc(-c2ccccc2)c1C(=O)N1CCOCC1,-,-,-,-,-,-
CN1CCC(=C2c3ccccc3CCc3sccc32)CC1,-,98.5,-,-,-,-
CCC(C)(C)c1ccc(OCCCC[n+]2cccc(C)c2C)c(C(C)(C)CC)c1,-,73,-,-,25,-
CCCNS(=O)(=O)c1ccc(CCC(=O)N2CCC(C)CC2)cc1,-,-,-,-,-,-
CCc1cc(C(=O)Nc2cc(Cl)ccc2N2CCN(C)CC2)sc1C,-,-,-,-,-,28
CCN(CC)C1=CC2=CC(=C(C#N)C#N)CCC2CC1 (stereo unspecified),230,63,-,-,99,67
O=C(Cn1cc(COc2ccc(Br)cc2[N+](=O)[O-])nn1)c1ccc(O)cc1,-,-,-,-,-,25
Cc1cc2nc3n(c2cc1C)CC1CC(C(=O)NCC2CC2)N(C)C31 (stereo unspecified),-,42,-,-,-,-
CC(=O)O[C@]1(C(C)=O)CCC2C3CCC4=C/C(=N/OCC(=O)O)CC[C@]4(C)C3CC[C@@]21C (stereo partly specified),-,-,-,-,-,-
COc1cc(/C=C2\SC(=S)N(NC(=O)c3ccccc3O)C2=O)ccc1O,20.3,-,-,-,-,-
CCN(CC)c1ccc(NC(=O)COC(=O)C2CCN(c3ccc(C(F)(F)F)cn3)CC2)cc1,-,-,-,-,-,-
Cc1nc2nc(C)n(CCN3CCOCC3)c(=O)c2c(-c2cccc([N+](=O)[O-])c2)c1C(=O)CCCCCCCCCCN1CCC(c2ccccc2)(c2ccccc2)CC1,-,99.8,-,-,-,-
SMILES,CHRM1 agonist,M1 antag,M1 PAM parental,M1 PAM,CHO-K1 Ca ag,CHO-K1 Ca antag
Cc1cc(O)c(C(=O)/C=C/c2ccccc2O)c(=O)o1,-,-,-,-,-,24.0
Cc1cc(=O)[nH]c(SCc2nnc(-c3ccccc3)o2)n1,-,-,-,-,-,-
COc1ccc(S(=O)(=O)N2CCCCC2)cc1,-,-,-,-,-,27.0
CCOc1ccc(NC(=S)Nc2ccccc2C2CC2)cc1,-,-,-,-,-,26
O=C(c1cccs1)N1CCN(C23CC4CC(CC(C4)C2)C3)CC1,-,72,-,-,-,-
CC(C)N(C(=O)CSc1nc2ccccc2n1Cc1ccc(F)cc1)C(C)C,-,32.3,-,-,-,-
O=S(=O)(c1ccc(Cl)cc1)N1CCN(C2CCN(Cc3ccccc3)CC2)CC1,-,36.8,-,-,-,-
COc1ccc(C(=O)N(Cc2sccc2C)C2CCS(=O)(=O)C2)cc1 (stereo unspecified),-,-,-,-,-,-
CC(C)(C)c1ccc(C(=O)NC(=S)NNC(=O)c2cccs2)cc1,92,27,-,-,85,-
